In the library only some 19% were active in any assay of this set; here they are far more common.
TDP1 cell noCPT – qHTS for Inhibitors of human tyrosyl-DNA phosphodiesterase 1 (TDP1): qHTS in cells in absence of CPT; DT40 Tdp1-/- hTDP1 cells, no CPT, ATP luminescence, 48 h; Potency, µM (series often up to 46.2 µM), without a hit: at the highest dose activity change, negative = growth inhibition, most hits filed as inhibitors; actives 15% (n = 420,000); further: potency means the concentration at half of the fitted maximal effect; nearly all actives have a fitted effect of over 55% in size
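Seeded 400 DT40-hTDP1 cells/well (vehicle DMSO, no 20 nM CPT); pinned compounds; ≥48 hr at 37 °C; CellTiter-Glo luminescence as viability measure.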
Giardia killer – Small Molecules that selectively kill Giardia lamblia: qHTS | Giardia lamblia trophozoite viability | activity change, % at 7.66 µM, hits read low | actives 0.15% (n = 340,000) | AID 540267, 2011; in the data active means activity change below about -80%; inconclusive means between about -30% and that limit;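 further: parasites exposed to compound for two days anaerobically before the ATP read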
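Giardia trophozoites, 100 cells per well, were exposed to compounds for 48 hrs at 37 deg C under anaerobic conditions; viability was then read as ATP content by bioluminescence after 15-30 min at room temperature.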
TDP1 cell CPT – qHTS for Inhibitors of human tyrosyl-DNA phosphodiesterase 1 (TDP1): qHTS in cells in presence of CPT | chicken DT40 Tdp1-/-;hTDP1 cells + 20 nM CPT, ATP luminescence, 48 h | Potency, µM (top dose mostly 46.2 µM), without a hit: at the top dose activity change, negative = growth inhibition, most hits filed as inhibitors | actives 12% (n = 420,000) | AID 686979, 2013; further: potency means the concentration at half of the fitted maximal effect; nearly all actives have a fitted effect of over 55% in size
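Chicken DT40 Tdp1-/- cells stably complemented with human TDP1 were seeded at 400 cells/well in medium containing 20 nM camptothecin, exposed to pin-transferred compounds, and grown at 37 °C for at least 48 hr. Viability was read as ATP luminescence.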
IL-1B inflam inh – qHTS for Inhibitors of Inflammasome Signaling: IL-1-beta AlphaLISA Primary Screen; THP-1 LPS/ATP IL-1B secretion, AlphaLISA, 16 h; hits give low values; activity change, % at 57.5 µM; actives 4.7% (n = 360,000); AID 743279, 2014; in the data active means activity change below about -50%; inconclusive means mostly about -30% to -49%
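Secreted IL-1B measured by AlphaLISA bead assay after 16 h compound exposure of THP-1 cells; compounds (final up to 57.5 uM) added 1 h before LPS (250 ng/mL) and ATP (1.25 mM) stimulation; lower signal means less secretion.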
ELG1 DNA repair – qHTS screen for small molecules that inhibit ELG1-dependent DNA repair in human embryonic kidney (HEK293T) cells expressing luciferase-tagged ELG1; HEK293T ELG1-luciferase reporter, luminescence, 16 h; DNA damage induced by 5-fluorouridine; Potency, µM (titrated, usually from 46.1 µM), for inactives: at the top dose activity change, negative = inhibition, usual class: inhibitors; actives 2.3% (n = 330,000); AID 504467, 2011; further: potency means the concentration at half of the fitted maximal effect; nearly all actives have a fitted effect of over 55% in size
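Overnight (16 hr) co-exposure of 2,000 cells/well to 5-fluorouridine and compound at 37 °C preceded detection. Luciferase was quantified via ONE-Glo luminescence; loss of signal denotes inhibition.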
TDP1 inh – qHTS Assay for Inhibitors of Tyrosyl-DNA Phosphodiesterase (TDP1); AID 485290, 2010; Potency, µM (doses to about 130 µM), for the others: at the highest dose activity change, negative = inhibition, usual class: inhibitors; Tyrosyl-DNA phosphodiesterase 1 (Homo sapiens), Q9NUW8; recombinant TDP1, AlphaScreen DNA substrate cleavage; actives 0.28% (n = 350,000); further: potency means the concentration at half of the fitted maximal effect; nearly all actives have a fitted effect of over 40% in size
Target sequence (Q9NUW8 whole entry, looked up): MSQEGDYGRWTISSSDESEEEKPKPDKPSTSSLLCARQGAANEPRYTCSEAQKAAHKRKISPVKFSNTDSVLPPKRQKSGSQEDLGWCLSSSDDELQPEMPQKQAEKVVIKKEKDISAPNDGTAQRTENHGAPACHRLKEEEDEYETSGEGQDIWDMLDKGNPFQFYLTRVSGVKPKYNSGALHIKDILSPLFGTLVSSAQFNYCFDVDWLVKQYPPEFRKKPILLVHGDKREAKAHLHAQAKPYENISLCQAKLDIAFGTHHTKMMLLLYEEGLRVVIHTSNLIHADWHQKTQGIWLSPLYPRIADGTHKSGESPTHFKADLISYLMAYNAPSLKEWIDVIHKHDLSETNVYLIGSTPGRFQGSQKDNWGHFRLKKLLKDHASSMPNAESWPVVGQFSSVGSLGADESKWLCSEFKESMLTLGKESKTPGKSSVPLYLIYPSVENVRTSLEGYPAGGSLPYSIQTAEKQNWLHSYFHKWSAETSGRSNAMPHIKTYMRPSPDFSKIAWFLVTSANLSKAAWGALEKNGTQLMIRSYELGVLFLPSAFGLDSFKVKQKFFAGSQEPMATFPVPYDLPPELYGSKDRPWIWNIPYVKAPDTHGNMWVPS
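Compounds were preincubated with Tdp1 (1 nM final) for 15 min at room temperature before substrate (15 nM final) started a 5 min reaction; beads (10 ug/ml final) were then added for 10 min before AlphaScreen detection.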
The depositor's hits bear a star; ? = inconclusive; . = no result given; ! = not active in a repeat. Unless noted, the call rests on the fitted dose curve; in most records, active means well fitted curve in the direction sought with a large enough effect; inconclusive means small, poorly fitted or top-dose-only effect, or another doubt; inactive means no such curve, though single readings can be large; an effect the other way counts as inactive or inconclusive. On the % scale 0 is the no-effect control and ±100 the full control effect.

SMILES	TDP1 cell noCPT	Giardia killer	TDP1 cell CPT	IL-1B inflam inh	ELG1 DNA repair	TDP1 inh
COc1ccc(NC(=O)C2CCCN(c3ncnc4onc(C)c34)C2)cc1OC (stereo not given)	23.1µM*	.	?	.	.	5.7%
O=C(c1cccc(S(=O)(=O)N2CCOCC2)c1)N(Cc1ccco1)Cc1cccs1	?	14.1	?	1.3	?	0.9%
CCOC(=O)c1ccccc1NC(=O)CSc1nc2ncccc2[nH]1	?	.	?	.	.	3.7%
CCOC(=O)C(C(=O)OCC)C(c1ccccc1)N1CCN(c2ccccc2)CC1 (stereo not given)	20.6µM*	11.3	?	-16.0	.	.
Cc1ccc(N2CCN(c3nc4ccccc4c4nnc(C)n34)CC2)c(C)c1	-9.9%	.	-7.2%	.	.	5.6%
CS(=O)(=O)c1ccccc1C(=O)N(CCc1ccccc1)Cc1ccccc1	-29.2%	10.4	-18.6%	0.0	0.8%	0.1%
COc1ccc(N2C(=O)N3[C@H](c4cccc(C)c4)[C@@H]4C(=O)N(Cc5ccccc5)C(=O)[C@@H]4[C@]3(Cc3ccccc3)C2=O)cc1	13µM*	-11.3	11.6µM*	2.7	-1.7%	.
O=C(C=Cc1cccc(O)c1)c1ccccc1O	14.6µM*	-25.9	?	-93.1*	.	.
Cc1ccc(OS(=O)(=O)c2ccccc2)c(/C=N/N=C2\NC(=O)C(C)S2)c1 (stereo not given)	18.4µM*	-5.9	?	-2.6	2.0%	2.5%
CC(=O)Nc1ccccc1OC1=N[S+](=O)([O-])c2ccccc21	.	.	.	.	.	0.2%
COc1ccc(NC(=O)c2cc(C3CCCCN3S(=O)(=O)c3c(C)noc3C)on2)c(C)c1 (stereo not given)	?	.	?	0.2	.	.
CCCNC(=O)CCn1c(=S)oc2ccccc21	?	16.1	9.2µM*	-12.0	-5.6%	.
COCCCNCCCCOc1cccc(Br)c1	?	6.6	?	-20.8	-4.9%	0.0%
CC[C@@]12C(=O)N(c3cccc(Cl)c3)C(=O)N1[C@H](c1ccc(Br)cc1)[C@@H]1C(=O)N(C(C)(C)C)C(=O)[C@@H]12	16.4µM*	0.8	25.9µM*	-24.7	-1.1%	-0.1%
CCN(CC)CCN(C(=O)c1ccc2c(c1)CCCC2)c1nc2cc(OC)c(OC)cc2s1	-25.0%	-2.9	23.1µM*	-81.8*	-14.2%	10.9%
CCC1(C2CCN(C(=O)c3ccccc3C(C)=O)CC2)NC(=O)N(CCc2scnc2C)C1=O (stereo not given)	-10.8%	.	7.7%	.	.	.
CN(Cc1ccc(F)cc1)C(=O)c1cc(COc2ccc(-n3cncn3)cc2)on1	16.4µM*	2.9	23.1µM*	-9.2	-17.6%	2.7%
CCN(CC(=O)NCc1ccc(F)cc1)C(=O)CN1CCN(c2cc(Cl)ccc2C)CC1	?	-10.7	?	-11.9	-10.0%	0.9%
CCOC(=O)c1c(NC(=O)CSc2ncccn2)sc2c1CC(C)(C)NC2(C)C	-1.7%	0.2	-1.6%	-57.5*	-24.1%	3.2%
COCCN(C(=O)c1snc(C(N)=O)c1N)C(C(=O)NC1CCCCC1)c1ccc(OC)c(OC)c1 (stereo not given)	-26.1%	-10.0	3.2%	-11.6	6.5%	.
Cc1ccc(S(=O)(=O)N2CC=C(C(=O)NC3CC3)CC2)cc1	?	-6.6	?	-5.4	-14.3%	.
Cc1sc(NC(=O)C(C)C)c(C(=O)Nc2ccccc2)c1C	14.6µM*	-5.8	?	14.7	0.9%	1.0%
O=c1[nH]c(=O)c2[nH]c(=O)n(-c3ccccc3)c2[nH]1	20.1%	-12.1	5.4%	-2.3	.	.
O=C(O)Cn1c(O)c(C2=c3ccccc3=NC2=O)sc1=O	-11.8%	21.5	?	0.0	-11.3%	.
COc1ccccc1-c1nnc(NC(=O)CCS(=O)(=O)c2ccccc2)o1	18.4µM*	22.1	23.1µM*	-81.2*	-9.5%	4.4%
SMILES	TDP1 cell noCPT	Giardia killer	TDP1 cell CPT	IL-1B inflam inh	ELG1 DNA repair	TDP1 inh
Cc1ccc(C)c(C(=O)COC(=O)CN2C(=O)C3C4C=CC(C4)C3C2=O)c1 (stereo not given)	5.8%	5.9	-24.3%	17.2	27.5%	0.8%
Cc1ccccc1S(=O)(=O)Cc1ccc(C(=O)N2CCN(c3ccc(F)cc3)CC2)o1	?	13.8	16.4µM*	0.9	?	3.9%
CCc1ccc(CNC(=O)c2c(C)oc3ncnc(N4CCOCC4)c23)cc1	?	.	13µM*	.	.	1.1%
O=C1CCC(C(=O)N2CCN(c3ccccc3)CC2)CN1CC1CCCCC1 (stereo not given)	?	20.5	?	14.3	6.0%	5.0%
COc1ccc(C2C3=C(N=CN(CCN4CCOCC4)C3N)Oc3ccccc32)cc1OC (stereo not given)	.	.	.	.	.	2.6%
C1CCC(NC(=NC2C3CC4CC(C3)CC2C4)N2CCOCC2)CC1 (stereo not given)	22.7µM*	.	28.6µM*!	.	.	6.1%
Cc1ccc(C(=O)CC(=O)c2ccccc2C)c(O)c1	2.31µM*	-6.3	2.59µM*	66.5	-11.4%	.
COc1ccc(C(C(=O)NC2CCCC2)N(C(=O)c2ccco2)c2ccccc2OC)cc1 (stereo not given)	?	-9.1	-18.7%	-6.4	-1.9%	.
CCCCN1CC(COCc2ccccc2)Oc2cccc(N3CCCC3)c2S1(=O)=O (stereo not given)	16.4µM*	11.0	?	14.6	.	.
COc1cc(-c2noc(C)c2C#Cc2nccn2C)cc(OC)c1OC	12.6µM*	-1.7	16.4µM*	-26.0	?	.
Cc1cc(C)cc(NC(=O)Cn2nnc(C(=O)Nc3cc(C)cc(C)c3)c2N)c1	?	.	-10.4%	.	.	-2.3%
